Shiga toxin inh = blocks Shiga toxin action in Vero cells. inhibition, % at 38.7 µM. 290,000 compounds, 9.2% hits. Vero cells, Shiga toxin protein synthesis inhibition reporter. AID 2315; in the data active = inhibition mostly above about 28%, no sharp cut-off; inactive = mostly below about 43%; also: 0% is about no effect
SARS PLpro yeast = SARS-CoV PLP inhibition in yeast. Potency, µM (series often up to 32.9 µM), without a hit: at the highest dose activity, positive = growth rescue, most hits filed as activators. S. cerevisiae expressing SARS-CoV PLpro, growth rescue. AID 485353. 330,000 compounds, 0.19% hits; also: potency is read from the fitted curve at half-maximal effect; 0% is about no effect; nearly all actives have a fitted effect of over 55% in size
CHX counter = affects cycloheximide protein synthesis inhibition readout, counter-screen; max response, %; cell reporter, cycloheximide protein synthesis inhibition counterscreen; 300,000 compounds, 12% hits; in the data active = max response mostly above about 13%, no sharp cut-off; inactive = mostly below about 14%; also: read at 38.3 µM for the half of the compounds with a filed dose; 0% is about no effect
NS1 inh = influenza NS1 inhibition | Potency, µM (series often up to 46.1 µM), inactives show top-dose activity, positive = more growth | 270,000 compounds, 0.4% hits | AID 2326; also: potency is read from the fitted curve at half-maximal effect; actives are rising curves; nearly all actives have a fitted effect of over 50% in size
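In this qHTS, NS1 from influenza A is expressed in budding yeast, where it slows growth. Cells are switched from glucose to 2% galactose medium (pH 6.0, -URA), treated with compound, and growth recovery is read at OD600.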
An asterisk follows results filed as active; ? = inconclusive; . = not tested or not shown. The list is not random: actives were taken first. Their share in the collection is about 12%. Unless noted, calls follow the shape of the full dose curve.

SMILES | Shiga toxin inh | SARS PLpro yeast | CHX counter | NS1 inh
Cc1c(NS(C)(=O)=O)cccc1-c1nc2cccnc2s1 | 154* | 0% | 32* | -4%
Cc1nc(NC(=O)C2CCCC2)sc1Cc1ccc2c(c1)OCO2 | 52 | -15% | 22* | -16%
C=C(C)CSc1nnc(CCCCCNC(=O)OC(C)(C)C)o1 | 29 | 4% | -3 | 1%
CC1(C(=O)Nc2ccc3c(c2)OCO3)CC1(Cl)Cl (stereo unspecified) | 29* | 2% | 16* | 9%
O=C(CNC(=O)c1ccccc1)OC1CCCCC1 | 56* | 0% | 35* | .
Cc1cccc(C)c1NC(=O)c1nc(S(=O)(=O)Cc2ccccc2)ncc1Cl | 40* | -10% | 16* | -39%
COc1ccc(N(Cc2ccccc2)S(=O)(=O)c2cccc(C(=O)NC3=NCCS3)c2)cc1 | -2 | -20% | -4 | -3%
Cc1ccc(/C=C/C(=O)c2ccccc2O)cc1 | 88* | 2% | 40* | -9%
CCOC(=O)C1(C)C=C(Nc2ccc(NC(C)=O)cc2)C(=O)N1c1ccc(NC(C)=O)cc1 (stereo unspecified) | -1 | 0% | -2 | -1%
Cc1nc(-c2ccccc2)nc2[nH]c(=O)n(-c3ccccc3)c(=O)c12 | 54* | 1% | 31* | -5%
Cn1c(=N)n(CC(=O)C(C)(C)C)c2ccccc21 | 148* | 0% | 27* | -8%
O=C(O)CCCCCn1c(SCc2cc(=O)n3cc(Cl)ccc3n2)nc2ccsc2c1=O | 16 | 16% | -3 | -17%
COC(=O)C1=C(O)/C(=C\c2cc(C)n(-c3ccc(F)cc3)c2C)N=C1C | 75* | -4% | 31 | .
N#Cc1ccc(C2=CC(=O)C[C@H](c3ccc(F)cc3)C2)cc1 | . | -1% | . | .
O=C(CCn1cccn1)Nc1ccc2c(c1)OCCO2 | 92* | 1% | 57* | -3%
O=c1c2cc(N3CCOCC3)ccc2[nH]c(=S)n1Cc1ccco1 | 7 | -4% | 11* | 27%
O=C(Nc1ccccc1O)c1c(O)c2c([nH]c1=O)CCCC2 | 116* | -1% | 40* | -1%
COc1ccc(CCN2CCCn3c2nc2c3c(=O)n(CC(N)=O)c(=O)n2C)cc1OC | -5 | -1% | -8 | 12%
CCN1CCN(Cc2nc3c(c(=O)n(C)c(=O)n3C)n2Cc2ccc(Cl)cc2Cl)CC1 | . | . | . | -150%
COc1cccc2cc(C(=O)CS(=O)(=O)c3ccc(C(C)(C)C)cc3)c(=O)oc12 | -13 | 0% | -1 | 13%
Cc1cc(C)n2nc(SCCOc3ccccc3)nc2n1 | 75 | 1% | 11* | -7%
CCN(C[C@H]1N[C@@](C)(C(=O)OC)[C@H]2C(=O)N(C)C(=O)[C@@H]12)S(=O)(=O)c1ccc(F)cc1 | . | -3% | . | .
O=C(/C=C/c1cccs1)Nc1nccs1 | 111* | -3% | 41* | 8%
COC(=O)/C=C/c1cnc2ccccc2c1 | 118* | -1% | 36* | .
COc1ccccc1C(=O)COC(=O)/C=C/c1ccccc1 | 100* | -7% | 53* | -35%
SMILES | Shiga toxin inh | SARS PLpro yeast | CHX counter | NS1 inh
Cc1ccc(S(=O)(=O)Nc2nnc(C3CCCCC3)s2)cc1 | 19 | -6% | 5 | -44%
CCc1ccc(NC2=CC(=O)CC(C)(C)C2)cc1 | 25 | -1% | 14 | -5%
COc1ccc(N2C(=O)NC(NC(=O)c3ccncc3)(C(F)(F)F)C2=O)cc1 (stereo unspecified) | -18 | -1% | -1 | -2%
CC(=O)N1CC(C(=O)Nc2ccc3c(c2)OCO3)Oc2ccccc21 (stereo unspecified) | . | 0% | . | .
O=C(OCC(=O)N1CCc2ccccc2C1)c1c(F)cccc1Cl | . | 0% | . | .
CCOC(=O)/C(C)=N/Nc1nc(-c2ccc(NC(C)=O)cc2)cs1 | 17 | 1% | 18* | -2%
COc1ccc(C2Nc3ccccc3C(=O)N2C2CCCCC2)cc1 (stereo unspecified) | 34 | 0% | 20 | .
O=C1/C(=C/c2ccc(N3CCCC3)cc2)NC(=S)N1C1CC1 | 24 | 20% | 19 | 2%
O=C(O)Cc1sc(Nc2ccc(Cl)cc2)nc1-c1cccs1 | 75* | -3% | 47* | .
O=CN(/C=C1\Sc2ccccc2C1=O)Cc1ccccc1 | 67* | -8% | 40* | -102%
Nc1c(-c2ccccc2)cc[nH]c1=O | -2 | . | 16 | .
COc1ccc(OCC(=O)Nc2nc3c(s2)CCCC3)cc1 | 68* | -7% | 36* | -29%
O=S(=O)(c1ccc(Cl)s1)N1CCc2ccccc2C1 | 25 | -15% | -6 | -9%
NS(=O)(=O)c1ccc(CCNC(=O)C2(S(=O)(=O)c3ccc(Cl)cc3)CC2)cc1 | -12 | 1% | 2 | 1%
COc1ccc(C(=O)/C=C/Nc2ccc(S(=O)(=O)Nc3ncccn3)cc2)cc1 | 38 | -12% | 20* | 4%
Cc1ccc(Cl)cc1NC(=S)N/N=C/c1cccc2ccccc12 | 12 | 0% | 2 | 8%
O=C(CSc1nnc(-c2cccs2)o1)N1CCCCC1 | 113* | 8% | 48* | -12%
COCCn1c(C)cc(C(=O)CSc2nc3ccccc3o2)c1C | 120* | -2% | 51* | -31%
COCc1cc(=O)[nH]c2c1c(-c1ccccc1)nn2C | -14 | 0% | 2 | 2%
CC(C)N(Cc1cn[nH]c1-c1ccc(-c2ccccc2)cc1)Cc1nccn1C | 18 | 0% | -2 | 2%
COc1ccc(C(=O)Nc2ccc3oc(-c4cccnc4)nc3c2)cc1OC | 3 | -1% | 6 | 3%
O=C(CCl)Nc1c(C(=O)Nc2ccc3c(c2)OCCO3)oc2ccccc12 | 84* | 10% | 69* | 16%
CCN1CCN(S(=O)(=O)c2ccc(Cl)c(C(=O)N(C)Cc3ccc(Cl)cc3Cl)c2)CC1 | -3 | -3% | -2 | -5%
Nc1nn(-c2ccccc2)nc1C(=O)OCc1ccccc1 | 48* | 10% | 27* | -4%
Cc1nn2c(-c3cccc(NC(=O)c4ccco4)c3)nnc2c2ccccc12 | 0 | -11% | 22* | -43%
SMILES | Shiga toxin inh | SARS PLpro yeast | CHX counter | NS1 inh
Clc1ccc(COn2nnc3ccccc32)c(Cl)c1 | 109* | . | 44* | -23%
NC(=O)c1c(NC(=O)c2cccnc2)sc2c1CCCC2 | 73* | 2% | 19 | .
O=C(Nc1ccc2ccccc2c1)c1cccc(F)c1 | 90* | -3% | 52* | -37%
Nc1ccccc1-c1nc2ccccc2[nH]c1=O | 80* | -1% | 58* | 0%
C/C(=N/O)c1no[n+]([O-])c1/C(C)=N\O | 53 | 1% | -3 | 0%
Cc1cc2nc(/C(C#N)=C/c3ccncc3)[nH]c2cc1C | 39 | -1% | 11 | 6%
COc1ccccc1NC(=O)Nc1ccnn1C1CCN(C(=O)c2ccccn2)CC1 | -2 | 6% | 1 | -5%
Cc1ccc(NC(=O)COc2ccc3c(c2)OCO3)c(Cl)c1 | . | -5% | . | .
Cc1ccc(S(=O)(=O)N2CCOCC2)cc1C(=O)NC1CCCC(C)C1C (stereo unspecified) | . | -2% | . | .
Cc1cc(C)c(-n2c(SCc3nc4ccccc4s3)n[nH]c2=O)c(C)c1 | 6 | -6% | 4 | -2%
C/C(=N\[N+](C)(C)C)c1ccc(C)c(C)c1 | . | . | . | 3%
Cc1noc(C)c1/C=N/Nc1ccccn1 | 43 | -3% | 11 | .
CCC1C(=O)NCCN1C(=O)c1cc(COc2cc(C)ccc2C)on1 (stereo unspecified) | -1 | -1% | 12 | -19%
O=C(CNC(=O)c1cccc(Br)c1)N/N=C/c1cccs1 | -3 | 2% | -3 | -2%

Assay outcomes (PubChem BioAssay)
